About 8,600 (12%) of roughly 69,000 compounds showed an effect of 50% or more. The full list was thinned out, with strong results kept by preference.

The source of these data is ChEMBL document CHEMBL4513216, “Probing the Open Global Health Chemical Diversity Library for Multistage-Active Starting Points for Next-Generation Antimalarials” (ACS Infect Dis, 2020).

The assay deals with Plasmodium berghei. Nature of the assay: Screen against P. berghei liver stage (PbLuc), transformed with Luciferase, at 10uM. It counts as functional, HepG2. Particulars: tested at 10 uM.
Regarding `Cc1csc(NC(=O)[C@@H]2C[C@H]3[C@H](CCN3c3ncccn3)O2)n1`, the INHIBITION is listed as -16.2%.
Consider `O=C(C1CCOCC1)N1CC[C@H]2[C@H]1CCN2c1nncs1`, for which the INHIBITION is recorded as 40.8%.
As for `CNS(=O)(=O)c1cnccc1N1CCN(C(C)C)CC1`, the INHIBITION was found to be -5.26%.
In the case of `Cc1ccccc1C1CCN(CCNC(=O)CS(C)(=O)=O)C1` (stereo not drawn), the INHIBITION turned out to be 36.9%.
The figure for `Cc1noc(C)c1C1CCCN1C(=O)CN1CC2(CCNCC2)OC1=O` (stereo not drawn) is 36.8%; for `CCSc1ncc(CN2CCN(c3nc(C)ncc3C)CC2)cn1` it is 56.6%.
The figure for `CCn1cc(NC(=O)c2c(C)nn(C)c2C)c(C(N)=O)n1` is 27.4%; for `COC[C@H]1CN(CC2CC2)C(=O)[C@@H]2CCN(Cc3ccoc3)CC[C@H]12` it is 11.3%.
To `CC(CNC1CCN(c2ccccn2)CC1)Oc1ccc(F)cc1` (stereo not drawn) belongs 65.4%; to `CCN(Cc1nc(C)no1)C(=O)C1CC(=O)N(Cc2cccnc2)C1` (stereo not drawn), 15.6%; to `CSc1nnc(C2CCN(C(=O)N3CCOCC3)CC2)n1C(C)C`, 40.85%.
As to `N#Cc1ccc(OCCCN2CCOC(Cn3cncn3)C2)cc1` (stereo not drawn), the INHIBITION turned out to be 36.1%.
To `Cc1ccc(CS(=O)(=O)N2CC[C@H]3[C@H]2CC(=O)N3C)cc1` belongs 15.4%; to `O=C1c2ncccc2C(CCO)N1Cc1ccccc1` (stereo not drawn), 2.55%.
To `Cn1cc(C2=CCN(CCC(=O)NCc3ccc(Cl)cc3)CC2)cn1` belongs 33.7%; to `O=C(c1ncccn1)N1CC[C@H]2OCC[C@@]2(COc2ccccn2)C1`, -1.15%.
To `CCOc1ccc(OC2CCCN(c3cnn(C)c3)C2=O)cc1` (stereo not drawn) belongs 25.8%; to `Cc1ncc(CN2CCc3c(nc4cc(C5CC5)nn4c3O)C2)n1C`, 47.1%.
Consider `Cc1nc(C)n(CC2CN(Cc3cccc(OC(C)C)c3)CCO2)n1` (stereo not drawn), for which the INHIBITION is reported as 45.7%.
The figure for `CN1CCN(Cc2nc3ccccc3[nH]2)[C@H]2CS(=O)(=O)C[C@H]21` is -1.64%.
The figure for `CC(CN1CCC(c2ccccc2)CC1)n1cnc2ccccc21` (stereo not drawn) is 56.2%.
Consider `CCCSc1nn(CCCN(C)C)c2nc3sc(C)c(CC)c3c(=O)n12`, for which the INHIBITION is on record as 11.6%.
To `CCOC(=O)Cc1csc(NC(=O)c2ccc(=O)[nH]n2)n1` belongs 18.4%.
The figure for `CCN(CC)C(=O)C1CCN(C(=O)Nc2cccnc2OC)CC1` is 22.6%; for `COCCNC(=O)NCc1cc(-c2ccncc2)n(C2CCCC2)n1` it is 26.4%.
The figure for `CN(CC(=O)NS(=O)(=O)c1cccs1)Cc1ccccc1` is 32%; for `COC(=O)C1CCN(C(=O)Cn2ccc(-c3ccccc3)n2)CC1` it is -35%; for `CO[C@@H]1CCN(c2ncc(F)cn2)[C@@H]2CN(CC3CC3)C[C@@H]21` it is 60.3%.
As to `CN1CCCCC1c1ncc2c(n1)CCN(Cc1ccc(Cl)c(F)c1)C2` (stereo not drawn), the INHIBITION was determined as 58.1%.
To `COc1cc(C2CC(=O)Nc3c2cnn3C)ccc1O` (stereo not drawn) belongs 10.9%; to `O=C1Nc2ccccc2C12CCCN(Cc1ccc3c(c1)OCCO3)C2` (stereo not drawn), 43.3%.
Turning to `CC(C)Nc1ncnc2c1CCN(C(=O)c1ccccc1F)CC2`, the INHIBITION is 32.2%.
Regarding `CCS(=O)(=O)N1C[C@H]2CN(c3cnn(C)c3)C(=O)[C@H]2C1`, the INHIBITION came to 60%.
The figure for `CCOC1CCN(C(=O)c2ccc(-c3cccc(C)c3)[nH]c2=O)CC1` is -16%; for `CC(Cn1cccn1)NCC(=O)NC1CCOCC1` (stereo not drawn) it is 5.2%.
In the case of `O=C(NS(=O)(=O)c1cc(Cl)ccc1Cl)c1cccc2c1OCCO2`, the INHIBITION was -31.3%.
`Cc1nnc2n1CC(CNc1ncnc3ccccc13)CC2` (stereo not drawn): the INHIBITION was determined as 22%.
The figure for `CC(O)CN1CCN(C(=O)c2sccc2C2CC2)CC1` (stereo not drawn) is -1.14%; for `CCN1C[C@H]2[C@@H](C1)N(c1ncc(F)cn1)CC[C@H]2OC` it is 84.5%; for `COc1ccccc1C(O)CNC(=O)NCc1cc[nH]n1` (stereo not drawn) it is 26.4%.
With `CN(C)CC(=O)N1CCc2sc(C(=O)N3CCOCC3)cc21`, the INHIBITION is recorded as 43%.
For `N#Cc1ccccc1CN1C[C@H]2CC[C@@H](C1)N(Cc1cscn1)C2=O`, the INHIBITION came to 6.8%.
On to `COc1cc(C)cc(OC)c1C(C(=O)O)N(C)Cc1c(C)nn(C)c1C` (stereo not drawn), for which the INHIBITION was found to be 9.56%.
On to `O=C(NCC(=O)N1CCc2ccccc2C1)c1cnccn1`, for which the INHIBITION came to -112%.
The figure for `O=S(=O)(CC1CCCO1)Nc1cc(Cl)ccc1-n1cccn1` (stereo not drawn) is -15.5%.
With `CC(C)NC(=O)c1cc2c([nH]c1=O)CC(c1cccs1)CC2=O` (stereo not drawn), the INHIBITION is given as 62.3%.
For `O=C1CCC2(CCCN(Cc3nnc(C4CC4)o3)C2)CN1CCO` (stereo not drawn), the INHIBITION was found to be 34.4%.
The figure for `COc1ccc(CN2Cc3nnn(C)c3C(COCCN(C)C)C2)cc1` (stereo not drawn) is 16.4%; for `COc1ccc(-c2cnc3c(c2)CN(C2CC2)C(=O)CCN3)cc1` it is 7.09%.
`c1ccc(-c2cnn3cc(CN4CCC5(CCO5)CC4)cnc23)cc1`: the INHIBITION was 87.4%.
To `CC(C)c1nn(C)c(N(C)C)c1CNCc1cscn1` belongs -11%.
On to `COCCNC(=O)Cn1nc(C(C)C)c2cnn(C(C)(C)C)c2c1=O`, for which the INHIBITION is -7.35%.
The figure for `COC[C@]1(O)CCN(C2CCN(c3ccc(Cl)cc3)CC2)CC1(C)C` is 29.4%; for `CCn1ccnc1CN1CCCN(C(=O)c2cc(C)nn2CC)CC1` it is 32.3665%.
To `Cc1ccccc1CN1CC[C@H]2C[C@H](C(=O)N(C)C)O[C@H]2C1` belongs 19.5%.
For the compound `CN(Cc1cnc(N)nc1)CC1CCCN(CCc2ccc(Cl)cc2)C1` (stereo not drawn), the INHIBITION is on record as -7.94%.
Take `CC(C)(C)c1ccn(C2(C(=O)O)CCN(c3ncccc3C#N)CC2)n1`: the INHIBITION was found to be 7.24%.
To `CN(CC1CCOC1)c1ncc(Br)cn1` (stereo not drawn) belongs 12.8%.
In the case of `CN1CCN(C(=O)Cn2nc(C(F)(F)F)c(Br)c2C2CC2)CC1`, the INHIBITION turned out to be 16.5%.
The figure for `COc1cccc(C(=O)NS(=O)(=O)c2cc(Cl)sc2Cl)c1OC(F)F` is 45.7%.
`O=C1NCC2=Nc3ccccc3NC(c3ccccc3)C12` (stereo not drawn): the INHIBITION is 7.92%.
In the case of `Cn1cc(C(=O)N2CCCC2c2[nH]ncc2C(N)=O)cn1` (stereo not drawn), the INHIBITION is given as 7.52%.
To `Cc1ccc(-c2nc(CSCCC(=O)NC(N)=O)co2)c(C)c1` belongs 87.4%; to `C[C@@H]1CN(c2nc(N)nc3c2CCC3)CC[C@@]1(O)C1CCC1`, 83.3%.
Consider `CC(C(=O)N1CCCCC1)N1CCN(c2nccs2)CC1` (stereo not drawn), for which the INHIBITION is listed as 41.3%.
Consider `CC(=O)NCCNC(=O)c1cc(C)ccc1SC1CCCC1`, for which the INHIBITION is recorded as 49.9%.
To `Cn1cc(I)c(C(=O)NC2CCCC2)n1` belongs -13.2%; to `O=C(NCCOc1ncc(Cl)cc1Cl)c1ccncc1`, 39.5%; to `O=C(c1cccnc1)N1CCc2ncnc(C3CCOC3)c2CC1` (stereo not drawn), 25.6%.
For the compound `CN(C)c1ncccc1CNc1cc(N2CCCC2CO)ncn1` (stereo not drawn), the INHIBITION was 26.4%.
The figure for `CSCC[C@@H](CO)Nc1ccc(-c2nc(-c3ccccc3C)no2)cn1` is 36.5%; for `Cc1nc(CN2C[C@@H]3CN(c4ncc(F)cn4)C[C@@H]3C2=O)cs1` it is 5.63%; for `CCN(Cc1noc(C)n1)C(=O)CCn1c(C)cc2ccccc21` it is 58.5%.
The figure for `CN(C)c1ncc(-c2cc(C(=O)NCCC#N)n(CC3CC3)c2)cn1` is -2.35%; for `COCCNC(=O)NCc1cc(-c2cccs2)n(C2CCCC2)n1` it is 43.9%; for `CCCN1CCCN(C(=O)C(CC)N2CCCC2=O)CC1` (stereo not drawn) it is -3.99%.
In the case of `CC(CNCc1ccc(Cl)cc1)Oc1ccccn1` (stereo not drawn), the INHIBITION amounted to 11.4%.
To `Oc1nnc(-c2cccs2)c2sc(N3CCCCC3)nc12` belongs 54.3%.
As for `COCC(=O)N1CCC2(COCc3cnc(N4CCOCC4)nc32)C1` (stereo not drawn), the INHIBITION was found to be 84.7%.
The figure for `O=C(O)CCc1cc2n(n1)CCCN(C(=O)c1ccc3cc[nH]c3c1)C2` is 8.47%; for `Cc1cc(C)c(C(=O)N2CCOCC2c2c(C)nn(C)c2C)o1` (stereo not drawn) it is -79.1%.
To `N[C@@H]1c2ccccc2C2(CCN(C(=O)c3ccccc3O)CC2)[C@H]1O` belongs -5.395%; to `COC(=O)c1ccc(N(C(=O)c2cscn2)C(C)C)c(C)c1`, 27%; to `COc1ccc(Br)c(C(=O)NCC2CC2)c1`, 90.2%.
The figure for `CC(c1ccon1)N(C)Cc1cc(O)c2cc(F)ccc2n1` (stereo not drawn) is 36%; for `NCC1CCCCN1Cc1cc(O)c2cccc(F)c2n1` (stereo not drawn) it is 44.7%.
As for `Cc1[nH]c(=O)[nH]c(=O)c1CC(=O)N1CCCN(CC2CC2)C(C(C)C)C1` (stereo not drawn), the INHIBITION turned out to be -69.3%.
The figure for `CCCNC(=O)CCNC1CSCCc2ccccc21` (stereo not drawn) is 76.9%; for `CC(C)C1SCC(=O)Nc2c1cnn2-c1ccc(Cl)cc1` (stereo not drawn) it is 78%.
Turning to `Cc1cc(C)c(CNc2cnc3ccccc3n2)c(=O)[nH]1`, the INHIBITION was determined as -1.35%.
The figure for `Cc1csc(N2CCN(CC(=O)N3CCCC3)CC2C)n1` (stereo not drawn) is 32.25%; for `Cc1csc(C2CCCN(C(=O)Cn3ccccc3=O)C2)n1` (stereo not drawn) it is -17.6%; for `Cc1nccn1-c1cncc(C2CCCN2Cc2ccccc2)n1` (stereo not drawn) it is 36.7%.
For the compound `FC1(F)CCN(Cc2ccccn2)CC12CCN(c1cccnc1)C2` (stereo not drawn), the INHIBITION amounted to 85.9%.
In the case of `CCOc1ccc(C(F)(F)F)cc1NC(=O)NCc1noc(C)n1`, the INHIBITION is reported as -15%.
The figure for `CCn1ccnc1CN1CCCC1Cn1cc(C)cn1` (stereo not drawn) is -53.5%; for `O=C(NCc1cccnc1)C1=NN(c2ccccc2)C(=O)CN1` it is -19.2%.
The figure for `CN(Cc1ccccc1)CC(O)Cn1cnc2cc(F)ccc2c1=O` (stereo not drawn) is -8.7%; for `COc1ccc(OC)c(C2CCN(C(=O)C3CCS(=O)(=O)CC3)C2)c1` (stereo not drawn) it is 40.5%.
The figure for `Cc1cnn(C2CN(C(C)c3nc(-c4ccccc4)no3)C2)c1` (stereo not drawn) is 84%; for `CC1CCc2n[nH]c(C(=O)NCCCc3ccco3)c2C1` (stereo not drawn) it is 6.32%; for `c1cc(C2CCN(Cc3nc(-c4ccsc4)no3)CC2)[nH]n1` it is 8.12%.
Take `Cc1cc(C)c(CNC(=O)NCCC2CCCO2)c(=O)[nH]1` (stereo not drawn): the INHIBITION is reported as 1.82%.
Turning to `Cc1noc(C)c1CN(C)c1nc(C2CCCC2)nc2c1cnn2C`, the INHIBITION is 20%.
To `N#Cc1ccc(CN2CCN(C(=O)c3cc(C4CC4)[nH]n3)CC2)cc1` belongs 84.2%.
The figure for `Cc1cc(=O)n2ncnc2n1CC(O)c1ccc(F)cc1F` (stereo not drawn) is 57.6%.
On to `CCN(CC)C(CNC(=O)c1ccc(S(=O)(=O)NC)cc1)c1ccco1` (stereo not drawn), for which the INHIBITION came to 6.12%.
Regarding `CC(C)Oc1cccc(F)c1C(C(=O)O)N1CCCC1` (stereo not drawn), the INHIBITION was -41.4%.
